This is an account of results in ChEMBL document CHEMBL3988442, “University of Dundee, Small-Polar-MMV Screening Library” (2021).

For some assays here: Results with a measured potency or affinity are listed apart.

Parameters in all cases: scale not given: direction of the effect not stated beside the values
In assay [1] the target is Protein translocase subunit SecA (Escherichia coli (strain K12)) (UniProt P10408). The experiment in a line: Assay to Identify E. coli SecA ATPase Inhibitors. The class given is functional. As to conditions: 30 µM.
Protein translocase subunit SecA (Escherichia coli (strain K12)), sequence (P10408 whole entry): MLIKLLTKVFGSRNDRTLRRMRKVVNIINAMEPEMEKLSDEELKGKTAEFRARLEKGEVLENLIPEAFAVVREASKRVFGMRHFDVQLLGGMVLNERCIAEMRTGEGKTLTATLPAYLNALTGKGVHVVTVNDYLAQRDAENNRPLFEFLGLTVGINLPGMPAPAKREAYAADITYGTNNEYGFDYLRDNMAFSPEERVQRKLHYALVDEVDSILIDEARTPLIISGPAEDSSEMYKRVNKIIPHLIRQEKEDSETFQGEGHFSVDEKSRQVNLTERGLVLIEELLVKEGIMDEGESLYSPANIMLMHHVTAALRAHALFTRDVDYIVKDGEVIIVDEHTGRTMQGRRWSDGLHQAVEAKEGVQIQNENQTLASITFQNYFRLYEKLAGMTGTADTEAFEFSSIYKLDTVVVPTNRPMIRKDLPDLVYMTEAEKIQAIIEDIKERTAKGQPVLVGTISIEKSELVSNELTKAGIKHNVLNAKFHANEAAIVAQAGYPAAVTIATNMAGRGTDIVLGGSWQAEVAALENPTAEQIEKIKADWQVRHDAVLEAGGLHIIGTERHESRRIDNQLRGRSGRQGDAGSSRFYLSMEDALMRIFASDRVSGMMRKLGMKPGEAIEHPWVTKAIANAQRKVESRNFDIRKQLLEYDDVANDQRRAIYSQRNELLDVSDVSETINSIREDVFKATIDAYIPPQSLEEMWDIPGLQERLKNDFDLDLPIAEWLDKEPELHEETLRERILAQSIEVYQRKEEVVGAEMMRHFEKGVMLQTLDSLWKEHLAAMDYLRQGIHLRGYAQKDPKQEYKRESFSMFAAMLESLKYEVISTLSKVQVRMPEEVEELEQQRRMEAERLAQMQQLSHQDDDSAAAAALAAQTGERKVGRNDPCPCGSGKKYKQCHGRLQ
In assay [2] the target is T1, Ubiquitin-activating enzyme e1, putative (Leishmania donovani (strain BPK282A1)) (UniProt E9BSI1).
T1 sequence (whole entry): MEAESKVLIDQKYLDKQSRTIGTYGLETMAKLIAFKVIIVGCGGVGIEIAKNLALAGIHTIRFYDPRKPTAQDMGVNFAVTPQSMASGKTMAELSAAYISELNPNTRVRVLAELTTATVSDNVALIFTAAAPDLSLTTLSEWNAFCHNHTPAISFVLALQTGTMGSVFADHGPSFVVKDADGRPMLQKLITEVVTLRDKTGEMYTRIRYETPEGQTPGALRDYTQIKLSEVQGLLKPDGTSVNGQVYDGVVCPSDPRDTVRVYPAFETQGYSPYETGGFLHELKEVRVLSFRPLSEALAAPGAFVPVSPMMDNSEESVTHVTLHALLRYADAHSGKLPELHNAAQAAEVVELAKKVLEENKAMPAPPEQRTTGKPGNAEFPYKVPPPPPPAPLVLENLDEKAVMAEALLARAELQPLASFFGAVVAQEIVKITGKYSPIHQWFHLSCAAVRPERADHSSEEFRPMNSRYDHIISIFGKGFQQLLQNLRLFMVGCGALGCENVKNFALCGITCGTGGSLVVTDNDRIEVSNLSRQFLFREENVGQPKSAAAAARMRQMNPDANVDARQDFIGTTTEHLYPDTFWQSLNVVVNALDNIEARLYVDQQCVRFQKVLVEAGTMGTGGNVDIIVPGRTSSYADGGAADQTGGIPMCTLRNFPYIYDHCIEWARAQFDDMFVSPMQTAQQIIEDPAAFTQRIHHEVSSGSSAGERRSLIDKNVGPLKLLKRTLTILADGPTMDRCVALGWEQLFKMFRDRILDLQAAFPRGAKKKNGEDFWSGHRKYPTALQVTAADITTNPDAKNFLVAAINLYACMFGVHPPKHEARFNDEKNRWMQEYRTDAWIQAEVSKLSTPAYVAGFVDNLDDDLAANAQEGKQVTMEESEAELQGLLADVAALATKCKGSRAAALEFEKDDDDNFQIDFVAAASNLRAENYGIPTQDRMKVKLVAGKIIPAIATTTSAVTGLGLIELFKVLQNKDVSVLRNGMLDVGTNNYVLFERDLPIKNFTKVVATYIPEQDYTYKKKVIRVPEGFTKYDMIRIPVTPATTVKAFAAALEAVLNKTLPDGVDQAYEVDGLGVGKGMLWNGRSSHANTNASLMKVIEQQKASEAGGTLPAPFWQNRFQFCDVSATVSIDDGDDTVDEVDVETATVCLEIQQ
The assay is described as follows: Leishmania donovani Ubiquitin Activating Enzyme (LdE1). Type of assay: functional. The conditions noted are these: 30 µM.

For assay [3], the target named is AMP-activated protein kinase, AMPK (Homo sapiens) (UniProt P54646+O43741+P54619+Q9UGJ0+Q9Y478+Q13131+Q9UGI9). The assay is described as follows: AMP-dependent Kinase enzyme assay. An in vitro enzyme assay that detects ADP turnover that is directly proportional to AMPK activity. This uses naive AMPK that is activated during the assay with MK-8722. The class given is functional. The conditions noted are these: 30 µM.

For assay [4], the target named is Sialic acid-binding Ig-like lectin 9 (Homo sapiens) (UniProt Q9Y336). The assay is described as follows: Hs-Siglec9 ALPHAscreen SOP 20170721. The conditions noted are these: 10 µM.
Sialic acid-binding Ig-like lectin 9 (Homo sapiens), sequence (Q9Y336 whole entry): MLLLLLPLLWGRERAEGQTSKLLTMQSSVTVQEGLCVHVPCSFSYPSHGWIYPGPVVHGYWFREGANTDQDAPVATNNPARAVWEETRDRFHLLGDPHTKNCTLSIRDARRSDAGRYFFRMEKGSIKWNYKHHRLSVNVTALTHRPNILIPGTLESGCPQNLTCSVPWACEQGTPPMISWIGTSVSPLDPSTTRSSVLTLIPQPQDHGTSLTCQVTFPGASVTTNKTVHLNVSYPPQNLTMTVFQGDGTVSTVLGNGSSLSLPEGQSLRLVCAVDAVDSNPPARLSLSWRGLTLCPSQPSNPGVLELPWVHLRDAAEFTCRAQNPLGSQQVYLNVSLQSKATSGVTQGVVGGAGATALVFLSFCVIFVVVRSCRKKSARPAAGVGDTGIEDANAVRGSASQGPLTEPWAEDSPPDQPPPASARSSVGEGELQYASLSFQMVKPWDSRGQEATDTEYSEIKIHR
A further assay has as its system Trypanosoma cruzi. The assay is described as follows: Trypanosoma cruzi phosphomannomutase and mannose-1-phosphate guanylyltransferase assay. As to conditions: 10 µM. Type of assay: functional.
Assay [5] concerns the target T2, Arginase-2, mitochondrial (Homo sapiens) (UniProt P78540).
T2 sequence (whole entry): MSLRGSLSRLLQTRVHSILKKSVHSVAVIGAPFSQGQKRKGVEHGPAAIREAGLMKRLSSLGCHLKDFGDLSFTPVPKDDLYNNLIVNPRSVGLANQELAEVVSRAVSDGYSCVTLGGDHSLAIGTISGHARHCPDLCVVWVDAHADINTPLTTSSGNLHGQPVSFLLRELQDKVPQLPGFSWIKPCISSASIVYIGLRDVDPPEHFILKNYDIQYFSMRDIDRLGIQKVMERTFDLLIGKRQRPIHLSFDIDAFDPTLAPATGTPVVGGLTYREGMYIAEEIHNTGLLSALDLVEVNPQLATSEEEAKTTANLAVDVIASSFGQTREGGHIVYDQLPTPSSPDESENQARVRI
The assay is described as follows: in vitro enzyme assay to detect the production of urea directly proportional to the activity of Arginase II. Also: in the data most compounds retested in dose-response had high values. The class given is functional. The conditions noted are these: 33.3 µM.

Assay [6] deals with T3, Proteasome subunit beta (Trypanosoma cruzi) (UniProt O96673).
T3 sequence (whole entry): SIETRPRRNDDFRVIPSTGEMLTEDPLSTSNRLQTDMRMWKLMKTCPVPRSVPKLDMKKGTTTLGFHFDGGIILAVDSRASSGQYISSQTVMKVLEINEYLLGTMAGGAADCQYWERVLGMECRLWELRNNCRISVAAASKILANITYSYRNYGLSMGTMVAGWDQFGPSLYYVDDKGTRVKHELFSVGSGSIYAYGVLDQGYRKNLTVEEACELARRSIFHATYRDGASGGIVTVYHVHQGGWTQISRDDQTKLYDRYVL
The assay is described as follows: Trypanosoma cruzi proteasome chymotrypsin-like activity (TcProtChymo) assay. Also: in the data most compounds retested in dose-response had high values. Type of assay: functional. The conditions noted are these: 9.37 µM.

The species entered for a further assay is Homo sapiens. The experiment in a line: To identify inhibition of the IFN signalling (Jak-Stat) pathway via expression of an eGFP reporter gene under the control of an IFN-stimulated response element (ISRE) containing MxA promoter. Type of assay: functional. The conditions noted are these: 30 µM.
The target in assay [7] is T4, Tyrosyl-tRNA synthetase, putative (Trypanosoma cruzi (strain CL Brener)) (UniProt Q4DSP6).
T4 sequence (whole entry): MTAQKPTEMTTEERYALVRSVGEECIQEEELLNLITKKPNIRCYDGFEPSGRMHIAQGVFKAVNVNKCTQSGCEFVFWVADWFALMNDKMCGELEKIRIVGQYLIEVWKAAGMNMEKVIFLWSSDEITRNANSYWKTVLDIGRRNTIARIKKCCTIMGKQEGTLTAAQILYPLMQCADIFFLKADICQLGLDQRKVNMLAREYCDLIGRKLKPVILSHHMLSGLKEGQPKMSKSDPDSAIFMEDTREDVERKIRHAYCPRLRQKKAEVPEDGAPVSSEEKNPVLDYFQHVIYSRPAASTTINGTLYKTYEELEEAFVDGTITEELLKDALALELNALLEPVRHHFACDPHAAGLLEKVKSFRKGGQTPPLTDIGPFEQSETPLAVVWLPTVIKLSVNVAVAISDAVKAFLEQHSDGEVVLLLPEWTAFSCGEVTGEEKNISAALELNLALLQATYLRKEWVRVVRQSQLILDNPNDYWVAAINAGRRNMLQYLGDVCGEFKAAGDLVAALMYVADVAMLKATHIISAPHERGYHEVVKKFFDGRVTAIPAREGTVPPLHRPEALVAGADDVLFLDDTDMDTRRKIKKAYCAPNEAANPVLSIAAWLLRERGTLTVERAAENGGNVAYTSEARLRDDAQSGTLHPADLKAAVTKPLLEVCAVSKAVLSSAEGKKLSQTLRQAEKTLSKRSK
The experiment in a line: Trypanosoma cruzi tyrosyl tRNA synthetase (TcYRS) _High Tyrosine SOP. Also: in the data most compounds retested in dose-response had high values. The class given is functional. The conditions noted are these: 30 µM.

The target of assay [8] is T4, Tyrosyl-tRNA synthetase, putative (Trypanosoma cruzi (strain CL Brener)). The experiment in a line: Trypanosoma cruzi tyrosyl tRNA synthetase (TcYRS) SOP. The class given is functional. The conditions noted are these: 30 µM.
Assay [9] concerns the target Chromo domain-containing protein 1 (Saccharomyces cerevisiae (strain ATCC 204508 / S288c) (Baker's yeast)) (UniProt P32657). The assay is described as follows: ScCHD-1 Enzyme Inhibition Assay. Also: in the data most compounds retested in dose-response had high values. Type of assay: functional. The conditions noted are these: 30 µM.

Chromo domain-containing protein 1 (Saccharomyces cerevisiae (strain ATCC 204508 / S288c) (Baker's yeast)), sequence (P32657 whole entry, the tested form may be a part): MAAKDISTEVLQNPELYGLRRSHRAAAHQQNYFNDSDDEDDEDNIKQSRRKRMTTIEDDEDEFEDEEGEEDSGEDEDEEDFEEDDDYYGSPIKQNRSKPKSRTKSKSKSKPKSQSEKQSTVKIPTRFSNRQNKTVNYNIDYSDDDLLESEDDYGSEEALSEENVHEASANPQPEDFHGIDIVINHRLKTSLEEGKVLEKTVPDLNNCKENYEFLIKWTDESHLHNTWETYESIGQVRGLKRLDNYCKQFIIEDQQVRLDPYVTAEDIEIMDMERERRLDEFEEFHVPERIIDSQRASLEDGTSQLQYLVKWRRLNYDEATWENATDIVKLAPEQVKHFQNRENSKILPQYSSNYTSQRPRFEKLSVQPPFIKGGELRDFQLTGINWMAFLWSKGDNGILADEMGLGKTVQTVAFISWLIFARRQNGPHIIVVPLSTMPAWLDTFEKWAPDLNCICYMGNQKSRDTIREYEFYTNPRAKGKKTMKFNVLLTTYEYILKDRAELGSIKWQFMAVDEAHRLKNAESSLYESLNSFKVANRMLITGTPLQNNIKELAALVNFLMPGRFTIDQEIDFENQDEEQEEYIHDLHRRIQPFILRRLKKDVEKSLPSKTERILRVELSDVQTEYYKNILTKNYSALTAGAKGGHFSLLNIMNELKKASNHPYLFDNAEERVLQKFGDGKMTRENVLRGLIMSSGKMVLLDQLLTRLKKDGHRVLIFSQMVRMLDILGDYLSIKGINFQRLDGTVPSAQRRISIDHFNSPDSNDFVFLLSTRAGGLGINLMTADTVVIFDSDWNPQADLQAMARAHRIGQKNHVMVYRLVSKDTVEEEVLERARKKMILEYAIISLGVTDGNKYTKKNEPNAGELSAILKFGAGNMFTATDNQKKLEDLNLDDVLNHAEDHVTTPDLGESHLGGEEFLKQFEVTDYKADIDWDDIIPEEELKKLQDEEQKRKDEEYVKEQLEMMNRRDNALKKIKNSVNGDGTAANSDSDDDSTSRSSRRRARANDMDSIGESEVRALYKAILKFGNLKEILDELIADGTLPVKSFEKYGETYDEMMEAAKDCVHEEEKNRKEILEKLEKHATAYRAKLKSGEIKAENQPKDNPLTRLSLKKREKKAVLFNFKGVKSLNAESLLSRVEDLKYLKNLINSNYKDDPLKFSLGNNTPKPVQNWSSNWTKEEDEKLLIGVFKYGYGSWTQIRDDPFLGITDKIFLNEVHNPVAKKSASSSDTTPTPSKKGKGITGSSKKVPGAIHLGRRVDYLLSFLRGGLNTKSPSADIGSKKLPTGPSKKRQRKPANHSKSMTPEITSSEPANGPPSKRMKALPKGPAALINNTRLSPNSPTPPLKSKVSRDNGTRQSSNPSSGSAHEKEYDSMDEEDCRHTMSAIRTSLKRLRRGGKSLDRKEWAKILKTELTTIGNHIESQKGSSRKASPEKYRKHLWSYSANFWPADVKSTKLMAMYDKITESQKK

Regarding `O=C(c1ccc[nH]1)N1CCC2(CC1)C(=O)Nc1ccccc12`, the Percent Effect was -3.56% in assay [1]; 16.2% in assay [2]; -2.52% in [3]; 18% in assay [4]; 6.35% in the assay on Trypanosoma cruzi; 4.22% in assay [5]. The Percent Effect in [6] is 10.7%; in the assay listed under Homo sapiens, -3.84%; in assay [7], 5.38%; in assay [8], 23.5%; in assay [9] it was -5.84%.

In the case of `CC(CCc1ccccc1)NC(=O)Nc1cnn(CC(N)=O)c1` (stereo not given), the Percent Effect is -2.21% in assay [1]; 16.5% in assay [2]; -2.88% in assay [3]; 2.1% in [4]; -1.74% in the assay on Trypanosoma cruzi; -4.52% in assay [5]. In addition, the Percent Effect in [6] was 17.8%; in the assay listed under Homo sapiens, 8.25%; in assay [7], 3.12%; in assay [8], 20.2%; in assay [9] it was -26.2%.

Consider `O=C(NCCc1ccn(-c2ccccc2)n1)N1CCC1`, for which the Percent Effect in [1] is -2.79%; in assay [2] it was 15.6%; in assay [3], -0.615%; in assay [4], -16.6%; in the assay with Trypanosoma cruzi, 1.67%; in assay [5], -2.32%. Moreover, the Percent Effect was 25.5% in [6]; 4.57% in the assay listed under Homo sapiens; 5.71% in assay [7]; 25.9% in assay [8]; -20.8% in assay [9].

Turning to `CCNC(=O)NC(=O)CSC(C)c1ccccc1F` (stereo not given), the Percent Effect in assay [1] is -2.26%; in assay [2], 0%; in [3], -7.52%; in assay [4] it was 16.2%; in the assay on Trypanosoma cruzi it was 3.8%; in assay [5], 16.7%. Further, the Percent Effect was 11.3% in assay [6]; -1.43% in the assay listed under Homo sapiens; 3.83% in assay [7]; 25.9% in [8]; -6.89% in assay [9].

Consider `CC(C)OCCOCc1cccc(NC(=O)NCCn2ccnc2)c1`, for which the Percent Effect in [1] is -0.877%; in assay [2], 10.4%; in assay [3], -2.37%; in assay [4], 9.62%; in the assay on Trypanosoma cruzi, 5.61%; in [5], -1.38%. In addition, the Percent Effect in assay [6] was 8.65%; in the assay listed under Homo sapiens, -0.82%; in assay [7] it was -1.07%; in assay [8], 3.7%; in assay [9] it was -7.91%.

Regarding `Cc1nc(CCNC(=O)NCc2ccc(N(C)C)nc2)cs1`, the Percent Effect was -4.75% in assay [1]; 13.5% in [2]; -4.65% in assay [3]; 3.94% in assay [4]; 1.79% in the assay on Trypanosoma cruzi; -0.401% in assay [5]. Further, the Percent Effect is 12.1% in assay [6]; -114% in the assay filed under Homo sapiens; 9.36% in assay [7]; 16.1% in [8]; -4.66% in [9].

In the case of `Cc1csc(N2CCN(Cc3cnc(C)s3)CC2C)n1` (stereo not given), the Percent Effect is -4.06% in [1]; 5.48% in assay [2]; 3.55% in assay [3]; -0.927% in [4]; 2.94% in the assay on Trypanosoma cruzi; 1.36% in assay [5]. Besides, the Percent Effect in assay [6] is 11.2%; in the assay filed under Homo sapiens it was 52.1%; in assay [7], 5.38%; in assay [8], 17.5%; in assay [9] it was -2.04%.

Take `Cc1cc(C(N)=O)ccc1NC(=O)c1nc(N2CCCC2)ncc1Cl`: the Percent Effect was 0.24% in [1]; 0% in assay [2]; -4.73% in assay [3]; -1.27% in assay [4]; -8.4% in the assay on Trypanosoma cruzi; 6.67% in assay [5]. For the same compound, the Percent Effect in [6] is 11.1%; in the assay listed under Homo sapiens, 1.42%; in [7], 5.94%; in assay [8] it was 3.66%; in [9], 2.96%.

Consider `Cc1cc(C(=O)N2CCc3nnc(N(C)C)cc3C2)c(C)n1C1CC1`, for which the Percent Effect in assay [1] is -2.94%; in assay [2], 3.8%; in assay [3], -0.0334%; in assay [4], 0.611%; with Trypanosoma cruzi it was -0.513%; in [5], 4.52%. In addition, the Percent Effect in assay [6] is 16.1%; in the assay listed under Homo sapiens, 14%; in assay [7] it was 8.33%; in assay [8] it was 10.1%; in assay [9], -3.64%.

`O=C(C1CC=CC1)N1C[C@@H]2[C@@H](C1)OCC(=O)N2Cc1cccnc1`: the Percent Effect in [1] was -2.28%; in assay [2], -2.6%; in [3], 12.1%; in [4] it was 3.67%; in the assay with Trypanosoma cruzi, 0.888%; in [5] it was -3.23%. Moreover, the Percent Effect in assay [6] was 0.87%; in the assay filed under Homo sapiens it was 15%; in assay [7], 2.12%; in assay [8] it was 6.41%; in assay [9], -4.72%.
